For 20 molecules, growth results are on record in PubChem BioAssay (NCI).

Some test systems named below: HCT-15 colon; HT29 colon; SNB-75 CNS; SNB-19 CNS; U251 CNS; PC-3 prostate; SK-MEL-5 melanoma; UACC-62 melanoma; LOX IMVI melanoma; SK-MEL-28 melanoma.
Holding throughout (experiment): NCI-60 one-dose screen, 48 h (100 = growth as untreated, 0 = no growth, -100 = all killed)
Common to all, as to details: 10 µM unless noted

This is part of a sample that, as a whole, favours compounds with a hit. Of some 83,000 tested, about 20% had one in any assay.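 Negative percent growth values reflect cell death: -40 means 40% of the cells present at the start died, and -100 means all died.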 Values without a mark were called inactive. Active and inactive are the calls of the source. Rule for the calls: active = growth percent below 10; inactive = the rest.

For `COC(=O)/C=C1\S/C(=N\NS(=O)(=O)c2ccc(C)cc2)N(c2ccccc2)C1=O`, the growth in the experiment with HCT-15 colon was 98.7%; with HT29 colon, 117%; in the experiment on SNB-75 CNS it was 83.8%; in the experiment with SNB-19 CNS, 97%; in the experiment with U251 CNS, 102%; in the experiment on PC-3 prostate, 96.4%. In addition, the growth in the experiment on SK-MEL-5 melanoma is 100%; in the experiment on UACC-62 melanoma it was 95.2%; in the experiment with LOX IMVI melanoma, 98.7%; in the experiment with SK-MEL-28 melanoma, 104%.
For the molecule `CCOC(=O)c1ccc(N2NC(=O)/C(=C/c3ccc([N+](=O)[O-])o3)C2=O)cc1`, the growth is 96.6% in the experiment with HCT-15 colon; 114% in the experiment on HT29 colon; 99.9% in the experiment on SNB-75 CNS; 115% in the experiment on SNB-19 CNS; 108% in the experiment with U251 CNS; 79.2% in the experiment with PC-3 prostate. For the same molecule, the growth with SK-MEL-5 melanoma was 108%; in the experiment on UACC-62 melanoma it was 112%; in the experiment with LOX IMVI melanoma it was 91.6%; with SK-MEL-28 melanoma it was 108%.
Turning to `COc1cc(/C=C/C(=O)c2c(C)nc3ccccc3c2C)ccc1OCCCN1CCN(C(=O)c2ccco2)CC1`, the growth in the experiment on HCT-15 colon is 76.2%; in the experiment on HT29 colon it was 6.55% (active); in the experiment on SNB-75 CNS, -70.5% (active); with SNB-19 CNS it was 99%; in the experiment on U251 CNS it was 77.9%; with PC-3 prostate, 88.3%. Also, the growth in the experiment with SK-MEL-5 melanoma is 33.5%; in the experiment with UACC-62 melanoma, 65.9%; in the experiment with LOX IMVI melanoma it was 81.9%; in the experiment with SK-MEL-28 melanoma, -29% (active).
For the molecule `COc1ccc2c(c1)C(=O)/C(=C/c1cccc(OCC(=O)Nc3nc(C)c(C)s3)c1)O2`, the growth with HCT-15 colon was 12.3%; in the experiment with HT29 colon, -82.2% (active); in the experiment on SNB-75 CNS, -95.3% (active); in the experiment with SNB-19 CNS it was 80.6%; in the experiment with U251 CNS it was 0% (active); in the experiment with PC-3 prostate, -85.4% (active). Besides, the growth in the experiment on SK-MEL-5 melanoma is 40.4%; with UACC-62 melanoma it was 47.1%; in the experiment on LOX IMVI melanoma it was -63.9% (active); in the experiment with SK-MEL-28 melanoma it was 11.2%.
Consider `Cc1nn(-c2ccccc2)c(Cl)c1/C=C(/NC(=O)c1ccccc1)c1nc2ccccc2[nH]1`, for which the growth is 94.1% in the experiment with HCT-15 colon; 75.3% in the experiment with HT29 colon; 96.9% in the experiment on SNB-75 CNS; 101% in the experiment with SNB-19 CNS; 92.4% in the experiment with U251 CNS; 78% in the experiment with PC-3 prostate. Moreover, the growth was 107% in the experiment on SK-MEL-5 melanoma, 75% in the experiment on UACC-62 melanoma, 96.8% in the experiment on LOX IMVI melanoma and 83.6% with SK-MEL-28 melanoma.
With `Cc1cc(=O)[nH]c(N=Nc2c(O)[nH]c3ccccc23)n1`, the growth was 109% in the experiment on HCT-15 colon; 106% in the experiment with HT29 colon; 105% in the experiment with SNB-75 CNS; 103% with SNB-19 CNS; 103% in the experiment on U251 CNS; 97.9% with PC-3 prostate. Besides, the growth in the experiment with SK-MEL-5 melanoma was 103%; in the experiment with UACC-62 melanoma, 106%; in the experiment on LOX IMVI melanoma, 99.8%; in the experiment with SK-MEL-28 melanoma, 111%.
In the case of `COc1cc(C2CC(=O)Nc3c2c(C)nn3-c2nc3ccccc3[nH]2)cc2c1OCC(=O)N2` (stereo not given), the growth in the experiment on HCT-15 colon is 95.3%; in the experiment on HT29 colon it was 66.9%; in the experiment with SNB-75 CNS, 19.3%; in the experiment with SNB-19 CNS, 49.1%; in the experiment with U251 CNS, 55.2%; with PC-3 prostate it was 69.1%. Further, the growth in the experiment on SK-MEL-5 melanoma is 52.3%; in the experiment with UACC-62 melanoma, 65.5%; in the experiment on LOX IMVI melanoma, 51.2%; in the experiment on SK-MEL-28 melanoma it was 65.4%.
In the case of `CN(c1ccccc1)c1ccc2c(c1)OCCC21CC1Nc1cnccc1C(=O)O` (stereo not given), the growth in the experiment on HCT-15 colon was 27.1%; with HT29 colon, 75.8%; in the experiment with SNB-75 CNS, 67.3%; in the experiment on SNB-19 CNS, 66.6%; in the experiment with U251 CNS it was 43.9%; with PC-3 prostate it was 52.4%. In addition, the growth was 48.7% with SK-MEL-5 melanoma, 62% in the experiment with UACC-62 melanoma, 34.3% in the experiment with LOX IMVI melanoma and 69.1% with SK-MEL-28 melanoma.
As to `CC(=O)N1N=C(c2ccc(Nc3nc(Nc4ccc(F)cc4)nc(Nc4ccc(F)cc4)n3)cc2)CC1c1cccc([N+](=O)[O-])c1` (stereo not given), the growth with HCT-15 colon is 91.7%; in the experiment on HT29 colon, 48.5%; in the experiment on SNB-75 CNS, 21.8%; in the experiment with SNB-19 CNS it was 92.5%; with U251 CNS, 86.7%; with PC-3 prostate, 70.9%. The growth in the experiment with SK-MEL-5 melanoma was 78.8%; with UACC-62 melanoma, 92.6%; in the experiment on LOX IMVI melanoma, 87.9%; in the experiment on SK-MEL-28 melanoma, 74.4%.
Take `CCOc1ccccc1-c1cc(-c2cccs2)c(C#N)c(=O)[nH]1`: the growth in the experiment on HCT-15 colon is 56.8%; with HT29 colon it was 120%; in the experiment on SNB-75 CNS, 45.8%; in the experiment with SNB-19 CNS it was 86.1%; in the experiment on U251 CNS it was 88.6%; in the experiment on PC-3 prostate, 84.5%. Besides, the growth in the experiment with SK-MEL-5 melanoma is 85.8%; in the experiment with UACC-62 melanoma, 63.7%; with LOX IMVI melanoma, 86.6%; in the experiment on SK-MEL-28 melanoma, 94.6%.
Regarding `CC1=NOC(=O)/C1=C\c1ccc(O)cc1`, the growth is 104% with HCT-15 colon; 106% with HT29 colon; 77.9% in the experiment with SNB-75 CNS; 99% in the experiment with SNB-19 CNS; 101% with U251 CNS; 101% in the experiment on PC-3 prostate. Besides, the growth with SK-MEL-5 melanoma is 101%; with UACC-62 melanoma it was 100%; with LOX IMVI melanoma, 96.8%; with SK-MEL-28 melanoma it was 103%.
In the case of `CCN1C(=O)N(CC)C2Nn3c(s/c(=C\c4cccc([N+](=O)[O-])c4)c3=O)=NC21` (stereo not given), the growth is 31.8% in the experiment on HCT-15 colon; 74.9% in the experiment on HT29 colon; 20% in the experiment on SNB-75 CNS; 53.3% in the experiment on SNB-19 CNS; 33.5% in the experiment with U251 CNS; 35.8% with PC-3 prostate. Also, the growth with SK-MEL-5 melanoma is 31.8%; with UACC-62 melanoma, 47%; in the experiment on LOX IMVI melanoma it was 56.4%; with SK-MEL-28 melanoma it was 57.3%.
Turning to `COc1ccc2[nH]c(O)c(C(=Nc3ccc(N(C)C(=O)CN4CCN(C)CC4)cc3)c3ccccc3)c2c1`, the growth with HCT-15 colon is 24.7%; in the experiment with HT29 colon, 18%; in the experiment on SNB-75 CNS, -5.94% (active); in the experiment on SNB-19 CNS, 57.5%; with U251 CNS, 45.1%; in the experiment with PC-3 prostate it was 56.6%. Moreover, the growth in the experiment with SK-MEL-5 melanoma is 67.3%; in the experiment with UACC-62 melanoma it was 75.3%; in the experiment with LOX IMVI melanoma, 9.09% (active); in the experiment on SK-MEL-28 melanoma it was 42.4%.
`COc1cc(C2CC(=O)Nc3c2c(C)nn3-c2nc3ccccc3[nH]2)c(OC)c2c1OCO2` (stereo not given): the growth was 40.2% in the experiment with HCT-15 colon; 95% with HT29 colon; 31.1% with SNB-75 CNS; 71.4% in the experiment on SNB-19 CNS; 67.8% with U251 CNS; 71.3% with PC-3 prostate. Further, the growth with SK-MEL-5 melanoma was 56.9%; in the experiment on UACC-62 melanoma, 55.5%; in the experiment with LOX IMVI melanoma it was 82.1%; with SK-MEL-28 melanoma it was 75.8%.
For the molecule `COc1cc(N=Nc2cc(Cc3ccc(N(C)C)cc3)c(N)cc2N(C)C)c2ncccc2c1`, the growth was -13.2% (active) in the experiment on HCT-15 colon; -65.4% (active) with HT29 colon; 28.1% with SNB-75 CNS; 6.94% (active) in the experiment with SNB-19 CNS; -54.8% (active) in the experiment with U251 CNS; 3.89% (active) with PC-3 prostate. Moreover, the growth is -13.8% (active) in the experiment on SK-MEL-5 melanoma, -34% (active) with UACC-62 melanoma, -83.2% (active) with LOX IMVI melanoma and 15.7% in the experiment on SK-MEL-28 melanoma.
Take `COc1ccc2cc(-c3cc(OC)c(OC)c(OC)c3)c(=O)oc2c1`: the growth in the experiment on HCT-15 colon was 50%; in the experiment on HT29 colon, 44.3%; in the experiment with SNB-75 CNS, 65%; in the experiment with SNB-19 CNS, 80.3%; with U251 CNS it was 70.7%; in the experiment on PC-3 prostate, 69.2%. For the same molecule, the growth in the experiment on SK-MEL-5 melanoma was 79.5%; in the experiment with UACC-62 melanoma, 42%; in the experiment with LOX IMVI melanoma, 73.5%; with SK-MEL-28 melanoma, 78.5%.
Turning to `CN(C)CCC=C1c2ccccc2C(C)(C)c2ccccc21`, the growth with HCT-15 colon is 83.9%; in the experiment on HT29 colon, 30.5%; in the experiment with SNB-75 CNS, 79.3%; in the experiment with SNB-19 CNS it was 86.1%; with U251 CNS, 78.9%; in the experiment on PC-3 prostate it was 55.5%. In addition, the growth in the experiment on SK-MEL-5 melanoma was 64.3%; in the experiment with UACC-62 melanoma it was 71.2%; in the experiment on LOX IMVI melanoma, 69.6%; in the experiment with SK-MEL-28 melanoma, 54.5%.
Turning to `O=C1Nc2ccccc2/C1=C/c1cn(C(=O)c2c(Cl)cccc2Cl)c2ccccc12`, the growth was 31% in the experiment on HCT-15 colon; 69.7% in the experiment with HT29 colon; 54.7% in the experiment with SNB-75 CNS; 68.7% in the experiment with SNB-19 CNS; 35.8% with U251 CNS; 41.7% in the experiment with PC-3 prostate. Further, the growth with SK-MEL-5 melanoma was 63.1%; with UACC-62 melanoma, 36.7%; in the experiment with LOX IMVI melanoma, 48.4%; in the experiment on SK-MEL-28 melanoma it was 81.5%.
Regarding `O=C(NCCc1ccc(O)c(O)c1)C12CC3CC(CC(C3)C1)C2`, the growth in the experiment with HCT-15 colon was 91.8%; in the experiment on HT29 colon it was 102%; in the experiment on SNB-75 CNS it was 82%; in the experiment with SNB-19 CNS, 98.5%; in the experiment with U251 CNS, 101%; with PC-3 prostate, 73.5%. Also, the growth in the experiment with SK-MEL-5 melanoma was 96%; in the experiment with UACC-62 melanoma, 90.3%; in the experiment with LOX IMVI melanoma, 89.1%; in the experiment on SK-MEL-28 melanoma, 104%.
In the case of `CC1=C([Se]CC(OC(=O)[C@@H](CO)NC(=O)OC(C)(C)C)C(=O)NC(C)(C)C)C(=O)c2ccccc2C1=O` (stereo not given in full), the growth with HCT-15 colon is -74.1% (active); in the experiment on HT29 colon, -8.15% (active); in the experiment on SNB-75 CNS, -100% (active); in the experiment on SNB-19 CNS, -100% (active); in the experiment on U251 CNS, -95.2% (active); with PC-3 prostate, -71.8% (active). The growth is -98.2% (active) in the experiment on SK-MEL-5 melanoma, -100% (active) in the experiment on UACC-62 melanoma, -96.4% (active) in the experiment on LOX IMVI melanoma and -100% (active) with SK-MEL-28 melanoma.
